The values below come from PubChem BioAssay (NCATS).

The nature of assay [1]: qHTS profiling of the MIPE4 collection as inhibitors of Plasmodium falciparum (3D7) proliferation (AID 743344; call rule not given here;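 also: scaled between DMSO vehicle wells and 0.29 µM artemisinin as full inhibition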). Particulars: P. falciparum 3D7 in erythrocytes, SYBR Green DNA fluorescence, 72 h; at 28.5 µM unless noted. In short, it runs like this:
(§1)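 Erythrocytes infected with P. falciparum (0.3% parasitemia, 2.5% hematocrit) incubated with compounds 72 h at 37 C, 5% CO2. Lysis with saponin/Triton buffer containing SYBR Green I, overnight at room temperature in the dark; DNA fluorescence (485/535 nm) normalised to 0.29 uM artemisinin and DMSO.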
On the technique in general: Quantitative high-throughput screening tests each substance at several concentrations.

Assay [2] can be described thus: qHTS profiling of the MIPE4 collection as inhibitors of Plasmodium falciparum (DD2) proliferation (AID 743345; call rule not given here). Particulars: P. falciparum Dd2 in erythrocytes, SYBR Green DNA, 72 h; at 28.5 µM unless noted. In outline:
as §1

A short description of assay [3]: qHTS profiling of the MIPE4 collection as inhibitors of Plasmodium falciparum (DD2) proliferation (Rep 2) (AID 743346; call rule not given here). Conditions: P. falciparum Dd2 in erythrocytes, SYBR Green DNA, 72 h; at 28.5 µM unless noted. In short, it runs like this: as §1
Assay [4] is described as follows: qHTS profiling of the MIPE4 collection as inhibitors of Plasmodium falciparum (HB3) proliferation (AID 743347; call rule not given here;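 also: plate controls were DMSO vehicle wells for no effect and artemisinin wells for full effect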). Conditions: P. falciparum HB3 in erythrocytes, SYBR Green DNA, 72 h; at 28.5 µM unless noted. In outline: as §1
Assay [5] is described as follows: High-throughput drug toxicity screening in the BPDCN cell line Gen2.2 (AID 1224824; call rule not given here). Particulars: Gen2.2 BPDCN cells; at 45.8 µM (top of the series) unless noted. In outline:
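Seed 500 exponentially growing Gen2.2 cells/well; add compounds by pin tool; incubate 48 h, 37 °C, 5% CO2; add CellTiter-Glo, 15 min RT; read luminescence. % activity vs DMSO (100%) and bortezomib (0%).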

Assay [6] is described as follows: High-throughput drug toxicity screening in the BPDCN cell line Cal-1 (AID 1224825; call rule not given here). Conditions: Cal-1 BPDCN cell viability, qHTS; at 45.8 µM (top of the series) unless noted. In outline:
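Cal-1 cells, 500 per well in phenol-red-free RPMI with 10% FBS, exposed to compounds for 48 hours at 37C, 5% CO2. Viability read by CellTiter-Glo luminescence; percent activity normalized to DMSO (100%) and 9.2 uM bortezomib final (0%).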

Assay [7] in a line: qHTS assay for measurement of the activity of small molecule inhibitors on Zika virus induced Caspase-3 activity in human iPSC derived neural progenitor cells (hNPCs) (AID 1224857). Also: % of control where 0% means no effect; nearly all actives have a fitted effect of over 65% in size. In short, it runs like this: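 Caspase-3/7 induction by a 6-hour ZIKV infection was quantified with a luminescent Caspase-Glo 3/7 reagent incubated 30 minutes at room temperature. Compounds were preincubated with hNPCs for 1 hour; inhibition was calculated against uninfected and infected control wells.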

The nature of assay [8]: qHTS assay for measurement of the activity of small molecule inhibitors on Zika virus induced Caspase-3 activity in human astrocytoma cells (AID 1224859).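 Also: plate controls were ZIKV-infected untreated cells for no effect and uninfected cells for full effect.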 In outline:
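In SNB-19 cells plated at 250 cells/well and grown 16-20 h, compounds were applied 1 h before ZIKV (2 FFU/cell). Six hours later caspase-3/7 luminescence was recorded.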

Assay [9] in a line: qHTS Screen of the MIPE 4.0 Collection Against Ewings Sarcoma (RDES) (AID 1259252). Also: potency is read from the fitted curve at half-maximal effect; nearly all actives have a fitted effect of over 35% in size. In outline: (§2)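 Viability screen: 48 h incubation at 37C, 95% humidity, 5% CO2 with serially titrated compound, followed by CellTiter-Glo readout.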
Assay [10] can be described thus: qHTS profiling for inhibitors of Plasmodium falciparum (HB3) proliferation (AID 743324).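 Also: 100% = DMSO vehicle wells and 0% = artemisinin-treated control wells.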 Particulars: Plasmodium falciparum HB3 blood-stage proliferation; at 28.7 µM (top of the series) unless noted. In outline: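 P. falciparum HB3 grown in erythrocytes (0.3% parasitemia, 2.5% hematocrit final) with compound for 72 h at 37 C, 5% CO2. Parasite DNA detected by SYBR Green after saponin/triton lysis overnight; normalized to 0.29 uM artemisinin and DMSO.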

Assay [11] in a line: qHTS Screen of the MIPE 4.0 Collection Against Ewings Sarcoma (TC71) (AID 1259253). Also: potency is read from the fitted curve at half-maximal effect; nearly all actives have a fitted effect of over 40% in size. In short, it runs like this:
as §2

A short description of assay [12]: qHTS Screen of the MIPE 4.0 Collection Against Ewings Sarcoma (TC32) (AID 1259256). Also: potency is read from the fitted curve at half-maximal effect; nearly all actives have a fitted effect of over 45% in size. In outline:
as §2

The nature of assay [13]: Identifying Small Molecule Inhibitors of Pancreatic Cancer Stem Cells (A278, Adherent) (AID 1259361).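 Also: viability read after 48 h compound exposure; nearly all actives have a fitted effect of over 35% in size.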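 As to viability (% of control): 100% = DMSO-treated cells and 0% = cell-free media-only wells.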 In short, it runs like this: (§3)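 Monolayer and spheroid cultures are compared. Spheroids form over 14 days in stem cell medium on hydrogel-coated low-attachment plates, then are exposed to compound for 48 h before CellTiter-Glo luminescence.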
Assay [14] can be described thus: qHTS Screen of the MIPE 4.0 Collection Against Ewings Sarcoma (EW8) (AID 1259255). Also: nearly all actives have a fitted effect of over 35% in size. Also: potency is read from the fitted curve at half-maximal effect.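 As to viability: 100% = DMSO-treated cells and 0% = medium-only wells without cells.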 In outline: as §2
The nature of assay [15]: Identifying Small Molecule Inhibitors of Pancreatic Cancer Stem Cells (SN12C, Adherent) (AID 1259358).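 Also: cell survival measured after 48 h of compound exposure.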 In outline:
as §3

Assay [16] in a line: Identifying Small Molecule Inhibitors of Pancreatic Cancer Stem Cells (SN12C, Spheroid) (AID 1259360). Also: potency is read from the fitted curve at half-maximal effect.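 As to viability (% of control): 100% = DMSO-treated cells and 0% = wells without cells.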 Conditions: Potency: SN12C spheroid viability. In outline: (§4)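 After a 4 h attachment period, compounds were pinned into wells and cultures held 48 h under standard incubator conditions. Viability was then measured as CellTiter-Glo luminescence following 10 min at room temperature.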

Assay [17] in a line: Identifying Small Molecule Inhibitors of Pancreatic Cancer Stem Cells (Panc1, Spheroid) (AID 1259359).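 Also: potency is read from the fitted curve at half-maximal effect; compound exposure lasted 48 h before reading.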 In short, it runs like this:
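Luminescent ATP readout (CellTiter-Glo) quantifies surviving cells after a 48 h drug incubation. Normalization uses DMSO wells as no inhibition and media-only wells as full inhibition; bortezomib served as positive control.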

Assay [18] can be described thus: Identifying Small Molecule Inhibitors of Pancreatic Cancer Stem Cells (Panc1, Adherent) (AID 1259362). Also: potency is read from the fitted curve at half-maximal effect. Conditions: Potency: viability. In outline: as §4

Inconclusive results are not listed. Active and inactive are the calls of the source. Unless noted, calls follow the shape of the dose curve; as a rule, active = well fitted curve in the direction sought with a large enough effect; inconclusive = small, poorly fitted or top-dose-only effect, or another doubt; inactive = no such curve, though single readings can be large; an effect the other way counts as inactive or inconclusive.

Turning to `CSc1cccc(Nc2ncc3cc(-c4c(Cl)cccc4Cl)c(=O)n(C)c3n2)c1`, the parasite growth, % of DMSO control in [1] is 5.72%. For the same compound, in assay [2], the parasite growth remaining, % of DMSO control (lower = more inhibition) was 13.9%. In assay [3], the parasite growth, % of control (lower = inhibition) worked out at 9.88%. The growth, % of control in assay [4] is 9.92%. In assay [5], the cell viability, % of control (lower = more cytotoxic) is 288%. The viability (% of control) in assay [6] worked out at 34.2%. For the same compound, the Potency result in assay [7] and in assay [8] was “inactive” throughout. Besides, in assay [9], the Potency was 0.0935 µM (active).
Consider `C[C@H](c1ccc(F)cc1CCCC(=O)O)N(c1cc(F)ccc1F)S(=O)(=O)c1ccc(Cl)cc1`, for which the parasite growth remaining, % of DMSO control (lower = more inhibition) in assay [2] stood at 42.9%. The compound further yielded a parasite growth, % of control (lower = inhibition) in assay [3] of 35.7%. Moreover, the growth, % of control in assay [4] was found to be 47.7%. For the same compound, in assay [5], the cell viability, % of control (lower = more cytotoxic) was 144%. Also, in assay [6], the viability (% of control) turned out to be 92.6%. The Potency entry in [7] and in assay [8] was “inactive” in each case. The Potency in [9] is 18.7 µM (active).
Regarding `CCN(CC)CCCCNc1nc2cc(Cl)c(Cl)cc2nc1-c1ccc(-c2cccs2)s1`, in [10], the remaining proliferation (% of control), lower = more inhibition is 4.08%. The parasite growth, % of DMSO control in [1] was found to be 9.66%. In addition, in assay [2], the parasite growth remaining, % of DMSO control (lower = more inhibition) worked out at 10.5%. This compound also came in with a parasite growth, % of control (lower = inhibition) in assay [3] of 19.1%. The same compound had a growth, % of control in [4] of 5.94%. The cell viability, % of control (lower = more cytotoxic) in [5] amounted to 5.29%. The viability (% of control) in [6] was determined as 4.45%. For the same compound, the Potency result in [7] and in assay [8] was “inactive” in each case. The figures for the Potency in [11] and in [12] were 23.5 µM (active) and 18.7 µM (active), respectively. The IC50 (viability decrease) in assay [13] was 23.5 µM (active).
Turning to `CCC=CC[C@H]1C(=O)CC[C@@H]1CC(=O)OC`, the remaining proliferation (% of control), lower = more inhibition in assay [10] is 113%. This compound also gave a parasite growth, % of DMSO control in [1] of 62.5%. Further, the parasite growth remaining, % of DMSO control (lower = more inhibition) in assay [2] was 109%. This compound also showed a parasite growth, % of control (lower = inhibition) in [3] of 86.4%. Also, the cell viability, % of control (lower = more cytotoxic) in assay [5] was 137%. The viability (% of control) in [6] was found to be 107%. In addition, the Potency result in [7], in [8], in assay [14], in [15] and in [16] was “inactive” in each case. Also, the Potency in assay [11] is 16.6 µM (active). In [13], the IC50 (viability decrease) entry was “inactive”.
Consider `CCOC(=O)c1c(CSc2ccccc2)n(C)c2cc(Br)c(O)c(CN(C)C)c12`, for which, in assay [2], the parasite growth remaining, % of DMSO control (lower = more inhibition) is 10.6%. Also, the parasite growth, % of control (lower = inhibition) in assay [3] came to 12.1%. The compound further showed a growth, % of control in [4] of 2.97%. Further, the cell viability, % of control (lower = more cytotoxic) in assay [5] turned out to be 164%. Also, in assay [6], the viability (% of control) amounted to 52.2%. In addition, the Potency result in assay [7] and in [8] was “inactive” throughout. Further, the Potency is 16.6 µM (active) in assay [11], 20.9 µM (active) in [14] and 13.2 µM (active) in [12].
For `CNC(=O)c1cc(Oc2ccc(NC(=O)Nc3ccc(Cl)c(C(F)(F)F)c3)c(F)c2)ccn1`, the remaining proliferation (% of control), lower = more inhibition in [10] was found to be 1.38%. In assay [1], this compound displayed a parasite growth, % of DMSO control of 5.25%. Also, in [2], the parasite growth remaining, % of DMSO control (lower = more inhibition) is 33.1%. The compound further showed a parasite growth, % of control (lower = inhibition) in assay [3] of 11.8%. In assay [4], this compound showed a growth, % of control of 4.74%. Further, the cell viability, % of control (lower = more cytotoxic) in assay [5] is 16.6%. The viability (% of control) in assay [6] came to 31.5%. The Potency entry in [7] and in assay [8] was “inactive” throughout. The Potency in [11] was 20.9 µM (active); in assay [14], 20.9 µM (active); in assay [12], 20.9 µM (active); in [17] it was 20.9 µM (active); in assay [16], 18.7 µM (active); in assay [18], 20.9 µM (active). The IC50 (viability decrease) in assay [13] is 16.6 µM (active).
For the compound `CC(C)C[C@H](NC(=O)c1cc2ccccc2s1)C(=O)N1CCN(C(=O)[C@H](CO)NS(=O)(=O)c2ccc(Cl)cc2Cl)CC1`, the remaining proliferation (% of control), lower = more inhibition in assay [10] is 5.88%. Moreover, the parasite growth, % of DMSO control in [1] was 11.1%. Moreover, the parasite growth remaining, % of DMSO control (lower = more inhibition) in [2] is 47.5%. This compound also showed a parasite growth, % of control (lower = inhibition) in [3] of 20.2%. Further, the growth, % of control in [4] was 10.7%. For the same compound, in assay [5], the cell viability, % of control (lower = more cytotoxic) is 29.4%. Also, the viability (% of control) in assay [6] is 67%. Moreover, the Potency result in [7] and in [8] was “inactive” each time. Moreover, the Potency in [11] is 23.5 µM (active); in assay [14], 20.9 µM (active); in [12], 23.5 µM (active).
As for `CN(C)S(=O)(=O)c1ccc2c(c1)C(=Cc1cc3c([nH]1)CCCC3)C(=O)N2`, in [1], the parasite growth, % of DMSO control stood at 22.9%. Further, the parasite growth remaining, % of DMSO control (lower = more inhibition) in assay [2] turned out to be 22.5%. In addition, in [3], the parasite growth, % of control (lower = inhibition) was 30%. This compound also displayed a growth, % of control in assay [4] of 8.5%. In addition, in assay [5], the cell viability, % of control (lower = more cytotoxic) is 119%. For the same compound, in assay [6], the viability (% of control) worked out at 35.3%. Besides, the Potency result in assay [7] and in [8] was “inactive” throughout. Moreover, the Potency in assay [11] is 9.35 µM (active); in [14], 8.33 µM (active).
